# Measurements: PubChem BioAssay
# The source made the active and inactive calls.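 Rule for the calls, unless noted: active = NADPH fluorescence slope more negative than the mean of all samples by about 3 SD, 99.7% confidence; inactive = the rest.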
# Experiments:
# [1] = inhibitors of TNFa-induced NFkB p65 translocation, primary screen, imaging, HUVEC, MLSMR starter and 10KST1 sets (AID 438;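 active = inhibition above 20% together with a positive visual image hit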;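 note: compound added about 3h40 before a 20 min TNFalpha stimulation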;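 for inhibition: signal is the nuclear over cytoplasmic p65 intensity ratio per well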); settings: HUVEC TNFa-induced p65 nuclear translocation; cell count: measured here: nuclei count (cytotoxicity indicator), at 2.08 µM; inhibition: at 2 µM, stronger effect = higher value, 0% TNFa-plus-vehicle, 100% no-TNFa wells
# [2] = reduction of polyQ htt aggregates in cells – imaging, exon1htt(103Q)mCFP cells, high-content imaging, primary screen (AID 483;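 active = visual image review flags a hit and inhibition of aggregation exceeds 20%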;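 note: compound exposure lasted 3 days before fixation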;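 for nuclei count: percent of the per-plate median nuclei count of sample wells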); settings: exon1htt(103Q)mCFP cell line, aggregate imaging, at 2 µM; inhibition of aggregation: stronger effect = higher value; nuclei count: measured here: cell count, toxicity
# [3] = endothelial E-selectin expression blockers – imaging, HUVEC, immunofluorescence, MLSMR starter and 10KST1 sets, primary screen (AID 487;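 active = visually confirmed hit in the image check and inhibition above 20%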;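 for inhibition: signal is fraction of cell area covered by stained E-selectin grains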;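 for nuclei count: 100% = median nuclei count of all wells on the same plate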); settings: HUVEC TNFalpha-induced E-selectin immunofluorescence imaging, at 2 µM; inhibition: stronger effect = higher value; nuclei count: measured here: cell number, toxicity
# [4] = molecular target: Voltage-gated potassium channel subunit beta-2 (Rattus norvegicus) (UniProt P62483); experiment: inhibitors of rat Kvbeta2 reductase activity – biochemical, NADPH fluorescence, primary screen (AID 622;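 active = fluorescence slope higher than the sample average by over 3 SD, cut at about -0.22 in these data, passing the limit was not always enough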;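 note: slope of raw intensity against log time taken from 70 to 1610 s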); settings: recombinant KvBeta, 4-cyanobenzaldehyde reduction, at 10 µM, stronger effect = higher value
# [5] = molecular target: Voltage-gated potassium channel subunit beta-2 (Rattus norvegicus) (UniProt P62483); experiment: enhancers of rat Kvbeta2 NADPH turnover – biochemical, NADPH fluorescence, primary screen (AID 623); settings: Recombinant KvBeta, NADPH fluorescence decrease slope, 10 min; at 10 µM; stronger effect = lower value;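 note: fluorescence intensity change per second fitted from 20 to 320 s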
# [6] = molecular target: Alpha-2C adrenergic receptor (Homo sapiens) (UniProt P18825); experiment: compounds altering alpha2C-coupled GIRK flux – cell-based, HEK293 alpha2C/GIRK1/2, thallium flux, primary screen (AID 624;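 active = fluorescence slope after compound addition differing from the mean of all screened samples at 99.7% confidence, in either direction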;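 note: slope of fluorescence ratio to pre-addition baseline per second over 15 to 24 s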); settings: thallium flux BTC fluorescence, at 10 µM, actives lie on both sides
# [7] = blockers of RIG-like receptor reporter activation – cell-based, Sendai virus stimulus, luciferase, 10K MLSCN set, TLR/RLR signaling modifier project, primary screen (AID 602276;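 active = inhibition at or above 50% at 10 µM; inactive = inhibition below 50%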;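 note: firefly luciferase from ISG56 promoter only with Renilla not read in this screen; 0% = Sendai virus plus DMSO and 100% = medium plus DMSO without virus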); settings: HEK293 RL24 IRF3 luciferase reporter, at 10 µM, stronger effect = higher value
# [8] = TLR3 IRF3 reporter activation blockers – cell-based, poly I:C stimulus, luciferase, 10K MLSCN set, primary screen (AID 602277;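 active = inhibition of the reporter signal at or above 50%; inactive = inhibition below 50%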); settings: HEK293-TLR3 RL24 IRF3 luciferase reporter, at 10 µM, stronger effect = higher value
# Alpha-2C adrenergic receptor (Homo sapiens), sequence (P18825 whole entry, looked up): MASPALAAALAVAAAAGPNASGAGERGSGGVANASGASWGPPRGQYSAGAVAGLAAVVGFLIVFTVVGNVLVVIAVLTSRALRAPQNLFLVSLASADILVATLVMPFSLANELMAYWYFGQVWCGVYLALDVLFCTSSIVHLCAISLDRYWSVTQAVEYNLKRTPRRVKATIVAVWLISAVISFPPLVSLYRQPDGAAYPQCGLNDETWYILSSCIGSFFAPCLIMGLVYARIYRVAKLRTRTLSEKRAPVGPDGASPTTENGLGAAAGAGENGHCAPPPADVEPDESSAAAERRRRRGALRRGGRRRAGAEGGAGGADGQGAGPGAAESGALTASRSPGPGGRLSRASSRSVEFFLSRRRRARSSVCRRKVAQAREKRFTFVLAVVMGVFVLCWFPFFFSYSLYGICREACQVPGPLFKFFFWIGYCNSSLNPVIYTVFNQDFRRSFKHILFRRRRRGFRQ
# Voltage-gated potassium channel subunit beta-2 (Rattus norvegicus), sequence (P62483 whole entry, looked up): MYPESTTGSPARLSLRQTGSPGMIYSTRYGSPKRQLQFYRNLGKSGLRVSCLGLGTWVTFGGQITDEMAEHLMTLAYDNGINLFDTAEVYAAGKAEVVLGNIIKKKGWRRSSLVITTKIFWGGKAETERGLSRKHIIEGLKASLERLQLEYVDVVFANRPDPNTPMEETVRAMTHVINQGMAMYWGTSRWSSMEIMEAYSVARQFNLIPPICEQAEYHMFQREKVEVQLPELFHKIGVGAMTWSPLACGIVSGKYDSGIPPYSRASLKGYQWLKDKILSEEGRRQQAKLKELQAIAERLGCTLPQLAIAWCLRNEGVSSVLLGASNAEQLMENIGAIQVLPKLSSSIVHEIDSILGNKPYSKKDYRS
SMILES,cell count [1],inhibition [1],inhibition of aggregation [2],nuclei count [2] [%],inhibition [3],nuclei count [3] [%],fluorescence slope [4],NADPH fluorescence slope [5],slope [6],inhibition [7],inhibition [8]
Cc1ccc(SCC(=O)NCCN2C(=O)CSC2=O)c(C)c1,323,22.6% (inactive),-4.2% (inactive),93.3,-98.3% (inactive),115,-0.422 (inactive),-2.5e-05 (inactive),0.00367 (inactive),0.863% (inactive),35.6% (inactive)
COc1ccc(N2CCN(CCNC(=O)CCS(=O)(=O)c3cccc4nsnc34)CC2)cc1,747,-6.4% (inactive),-23% (inactive),101,15% (inactive),109,-0.598 (inactive),-3.9e-05 (inactive),0.00466 (inactive),16.8% (inactive),15.8% (inactive)
CCCc1cc(=O)oc2c(C)c3occ(C)c3cc12,486,2.1% (inactive),-5.5% (inactive),99.6,-11.9% (inactive),109,-0.57 (inactive),-4.7e-05 (inactive),0.00609 (inactive),2.73% (inactive),6.19% (inactive)
CCOC(=O)C1=C(CS(=O)(=O)c2ccc(F)c(C)c2)NC(=O)NC1c1ccc(O)c(O)c1 (configuration not stated),619,-0.8% (inactive),8.1% (inactive),112,-35.7% (inactive),116,-0.576 (inactive),-2.4e-05 (inactive),0.00703 (inactive),-1.61% (inactive),5.18% (inactive)
CC1=CCC(C(C)(C)NC(=O)c2ccccc2)C/C1=N\O (configuration not stated),313,2% (inactive),-4.5% (inactive),89.1,-6.2% (inactive),120,-0.624 (inactive),-1.5e-05 (inactive),0.00574 (inactive),17.1% (inactive),20.6% (inactive)
CN(C)CCN1C(=O)c2oc3ccc(Cl)cc3c(=O)c2C1c1cccc(Br)c1 (configuration not stated),229,-8.1% (inactive),13.3% (inactive),83.3,-36.3% (inactive),89.9,-0.412 (inactive),-1.4e-05 (inactive),0.00335 (inactive),17.2% (inactive),49.7% (inactive)
COc1ccc(OC)c(C(=O)CSc2nnc(-c3ccc(OC)c(OC)c3)o2)c1,399,1% (inactive),44.4% (active),15.1,-114% (inactive),181,-0.458 (inactive),3.9e-05 (inactive),0.00796 (inactive),12% (inactive),21.8% (inactive)
